SMILES strings stand for the structures. About 83,000 compounds went through this panel and 20% of them were active in at least one assay; those are over-represented in the sample as a whole.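 Note: values are percent growth. 100 is the growth of untreated cells, values between 100 and 0 indicate rising inhibition; between -100 and 0 indicates cell death.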 Unmarked numbers belong to inactive results. Activity calls are given as the source filed them. The calls were made as follows: active = growth percent below 10; inactive = the rest.

What all share (experiment): NCI-60 one-dose screen, 48 h (100 = growth as untreated, 0 = no growth, -100 = all killed)
Holding throughout (conditions): 10 µM unless noted

Assay [1] has as its system NCI-H23 lung.
Assay [2] concerns NCI-H226 lung.
The subject of assay [3] is NCI-H322M lung.
Assay [4] concerns HOP-62 NSCLC.
Assay [5] concerns NCI-H460 lung.
Assay [6] has as its system A549/ATCC NSCLC.
Assay [7] deals with 786-0 renal.
Assay [8] concerns COLO 205 colon.

For `COC(=O)[C@@H]1[C@H](O)[C@H](C)[C@H](O)[C@H](C)/C=C\C=C(C)C(=O)Nc2c(C)c(OC(C)=O)c3c(c2O)C(=O)C(C)=C2OCOC(=C23)C(C)=C[C@@](C)(O)[C@H](O)[C@@H](C)[C@H]1OC(C)=O`, the growth in assay [1] is 109%; in assay [2], 104%; in assay [3] it was 121%; in assay [4], -100% (active); in assay [5] it was 110%; in assay [6] it was 98.6%. The growth was 111% in assay [7] and 116% in assay [8].
`COc1ccc(C2CC(=O)c3c(O)cc(OC4OC(COC5OC(C)C(O)C(O)C5O)C(O)C(O)C4O)cc3O2)cc1O` (stereo not given): the growth was 105% in assay [1]; 105% in assay [2]; 81.7% in assay [3]; 10.3% in assay [4]; 110% in assay [5]; 98.3% in assay [6]. Also, the figures for the growth in assay [7] and in assay [8] were 100% and 112%, respectively.
Turning to `CC[C@@H](C)/C=C(C)/C=C/C(=O)c1c(O)c(-c2ccc(OC(=O)[C@@]34CC[C@@](C)(C(=O)O3)C4(C)C)cc2)cn(O)c1=O`, the growth in assay [1] was 21.8%; in assay [2], 36.8%; in assay [3], -4.05% (active); in assay [4], 21%; in assay [5], -7.48% (active); in assay [6], 43.6%. Further, the values for the growth in assay [7] and in assay [8] were -31.8% (active) and 112%, respectively.
Take `O=C1C=C(OCC=C(C(F)(F)F)C(F)(F)F)c2ccccc2C1=O`: the growth in assay [1] was 19.1%; in assay [2], 14.7%; in assay [3], 90.5%; in assay [4], 66.6%; in assay [5], 59%; in assay [6] it was 82.9%. In assay [7], the growth is -19.8% (active).
Take `CC(CCN1CCN(CCC(C)CC(C)(C)C)C1CC(C)CC(C)(C)C)CC(C)(C)C` (stereo not given): the growth in assay [1] is 100%; in assay [2] it was 98.7%; in assay [3], 99.8%; in assay [4] it was 93.5%; in assay [5], 101%; in assay [6] it was 96.2%. Besides, the growth in assay [7] is 97.9%; in assay [8], 86.2%.
Turning to `COC(=O)CC(=O)C(=O)OC`, the growth was 103% in assay [1]; 97.7% in assay [2]; 107% in assay [3]; 103% in assay [4]; 104% in assay [5]; 104% in assay [6]. In addition, the growth was 95.2% in assay [7] and 114% in assay [8].
Regarding `O=C(CCl)c1ccc2c(c1)CCCC2`, the growth in assay [1] is 105%; in assay [2] it was 108%; in assay [3], 94.3%; in assay [4] it was 107%; in assay [5] it was 107%; in assay [6], 101%. In addition, the growth in assay [7] is 90.6%; in assay [8], 113%.
For `O=CN/N=C/c1ccc(Cl)c([N+](=O)[O-])c1`, the growth is 26.5% in assay [1]; 35.4% in assay [2]; 28.6% in assay [3]; 20.8% in assay [4]; 8.54% (active) in assay [5]; 14.5% in assay [6]. For the same molecule, the growth in assay [7] is 31.6%; in assay [8] it was 26%.
As to `O=C(CCl)NC1c2ccccc2Oc2ccccc21`, the growth was 70.4% in assay [1]; 98.1% in assay [2]; 97.9% in assay [3]; 75.5% in assay [4]; 64.8% in assay [5]; 71.7% in assay [6]. For the same molecule, the growth is 77.2% in assay [7] and 103% in assay [8].
On to `C=CC1CN2CCC1CC2C(O)c1ccnc2ccc(OC)cc12` (stereo not given), for which the growth was 98.3% in assay [1]; 91.9% in assay [2]; 94.4% in assay [3]; 79.8% in assay [4]; 98.5% in assay [5]; 97.3% in assay [6]. Moreover, the growth in assay [7] is 92%; in assay [8], 106%.
In the case of `CCOc1ccc(N(C)c2ccc(/C=C/C3=[N+](C)c4ccccc4C3(C)C)cc2)cc1`, the growth in assay [1] is 4.67% (active); in assay [2] it was 54.2%; in assay [3], 57%; in assay [4], 12.3%; in assay [5], -50% (active); in assay [6] it was 9.51% (active). For the same molecule, the growth was 2.71% (active) in assay [7] and -77% (active) in assay [8].
Take `COC(=O)C(N)CC(C)C` (stereo not given): the growth in assay [1] was 107%; in assay [2], 97.1%; in assay [3], 106%; in assay [4] it was 110%; in assay [5] it was 108%; in assay [6], 103%. The growth in assay [7] was 96.7%; in assay [8], 114%.
In the case of `COC(=O)c1cc(Nc2ccc(O)c3c2C(=O)c2c([N+](=O)[O-])ccc(O)c2C3=O)cc(C(=O)OC)c1`, the growth in assay [1] is -20.3% (active); in assay [2], 82.5%; in assay [3] it was -2.32% (active); in assay [4], 72.8%; in assay [5] it was 55.7%; in assay [6], -50.2% (active). Also, the growth is 88.7% in assay [7] and 12% in assay [8].
`COc1cc(-c2nc(/C=C3/C(=O)Nc4ccccc43)c3ccccn23)cc(OC)c1OC`: the growth is 47.7% in assay [1]; 82.5% in assay [2]; 113% in assay [3]; 87.4% in assay [4]; 66.4% in assay [5]; 77% in assay [6]. For the same molecule, the growth in assay [7] is 71.9%; in assay [8], 75.1%.
Turning to `Cn1c2ccccc2c2ccccc21`, the growth in assay [1] is 99%; in assay [2], 103%; in assay [3], 94.9%; in assay [4] it was 90.8%; in assay [5], 110%; in assay [6] it was 108%. Moreover, the values for the growth in assay [7] and in assay [8] were 105% and 104%, respectively.
Take `COc1ccc(C(=O)NCCNc2nccc(-c3c(-c4ccc(F)cc4)nc4sccn34)n2)cc1`: the growth in assay [1] is 70.7%; in assay [2], 54.8%; in assay [3], 68.1%; in assay [4] it was 64.8%; in assay [5], 26.1%; in assay [6] it was 34%. Also, the growth in assay [7] is 48.9%; in assay [8], 47%.
`CCCCCCC(C(=O)OCC)(C(=O)OCC)C1CCCCCC1`: the growth in assay [1] was 107%; in assay [2], 99.6%; in assay [3] it was 96.6%; in assay [4], 91.9%; in assay [5] it was 106%; in assay [6] it was 96%. For the same molecule, the values for the growth in assay [7] and in assay [8] were 115% and 102%, respectively.
With `Nc1nc(-c2cccc(Br)c2)cc(-c2cc3ccccc3oc2=O)n1`, the growth in assay [1] is 96.1%; in assay [2] it was 91.5%; in assay [3], 115%; in assay [4], 90.9%; in assay [5], 103%; in assay [6] it was 97.2%. For the same molecule, the figures for the growth in assay [7] and in assay [8] were 105% and 113%, respectively.
Regarding `CC1CCCCC[N+]12CCCC2` (stereo not given), the growth was 111% in assay [1]; 93.6% in assay [2]; 96.4% in assay [3]; 103% in assay [4]; 113% in assay [5]; 103% in assay [6]. Also, the growth in assay [7] was 96.8%; in assay [8] it was 108%.
With `C=CN(C)S(C)(=O)=O`, the growth was 32.2% in assay [1]; 91.2% in assay [2]; 39.5% in assay [3]; 22.6% in assay [4]; 17.8% in assay [5]; 34.5% in assay [6]. Also, the growth in assay [7] is 39.5%; in assay [8], 111%.
For `O=C(O)CS(=O)c1ccc(Cl)cc1` (stereo not given), the growth was 106% in assay [1]; 103% in assay [2]; 87.7% in assay [3]; 101% in assay [4]; 104% in assay [5]; 103% in assay [6]. Further, the growth in assay [7] was 95.7%; in assay [8], 107%.
Turning to `CSc1nc(N)n2nccc2n1`, the growth in assay [1] was 107%; in assay [2], 83.9%; in assay [3], 102%; in assay [4], 89.6%; in assay [5] it was 104%; in assay [6], 102%. Further, the figures for the growth in assay [7] and in assay [8] were 97.2% and 105%, respectively.
For `O=C(OCC1CC2(Cl)C(Cl)=C(Cl)C1(Cl)C2(Cl)Cl)C1C(C(=O)OCC2CC3(Cl)C(Cl)=C(Cl)C2(Cl)C3(Cl)Cl)C2(Cl)C(Cl)=C(Cl)C1(Cl)C2(Cl)Cl` (stereo not given), the growth is 105% in assay [1]; 99.2% in assay [2]; 98.4% in assay [3]; 108% in assay [4]; 114% in assay [5]; 103% in assay [6]. The figures for the growth in assay [7] and in assay [8] were 94% and 99.7%, respectively.
With `COC(=O)c1cc(O)c2cc3c(cc2c1-c1cc(OC)c(OC)c(OC)c1)OCO3`, the growth in assay [1] was 49.9%; in assay [2] it was 50.6%; in assay [3] it was 59.9%; in assay [4], 28%; in assay [5], 14.7%; in assay [6], 45.1%. In addition, the growth was 29.6% in assay [7] and 5.08% (active) in assay [8].
As for `N#Cc1c2cccnc2c2nnc3cc(Cl)c(Cl)cc3n12`, the growth in assay [1] is -20.2% (active); in assay [2], 79.6%; in assay [3], 44.5%; in assay [4], 26.1%; in assay [5], 34.2%; in assay [6] it was 83%. Also, the growth in assay [7] is 81.2%; in assay [8] it was 85.8%.
In the case of `N=C(c1ccccc1)N(Cc1ccccc1)Cc1ccccc1`, the growth in assay [1] is 92.9%; in assay [2] it was 104%; in assay [3], 84%; in assay [4], 97.1%; in assay [5], 98.3%; in assay [6], 90.3%. The growth was 86.5% in assay [7] and 88.2% in assay [8].
For the molecule `COc1cc(-c2nn(-c3ccc(NC(=O)c4ccc(Cl)c(C(F)(F)F)c4)cc3)cc2-c2ccncc2)ccc1Cl`, the growth was 18.7% in assay [1]; 55.5% in assay [2]; 55.9% in assay [3]; 5.59% (active) in assay [4]; 11.9% in assay [5]; 29% in assay [6]. Further, the growth in assay [7] was -84.5% (active); in assay [8], -22.4% (active).
For `CCOC(=O)c1csc(-c2ccc(COC(=O)c3ccccc3)o2)n1`, the growth in assay [1] was 108%; in assay [2], 104%; in assay [3] it was 93.2%; in assay [4], 99.5%; in assay [5], 109%; in assay [6] it was 99.7%. The growth was 102% in assay [7] and 114% in assay [8].
With `CCOC(=O)/C(C#N)=C(/CC)OCC`, the growth is 110% in assay [1]; 102% in assay [2]; 92.2% in assay [3]; 104% in assay [4]; 110% in assay [5]; 104% in assay [6]. Moreover, the growth in assay [7] was 103%; in assay [8], 113%.
Take `O=c1c2c(c3ccccc3n1-c1ccccc1)NC(=S)NC2c1ccc(Cl)cc1` (stereo not given): the growth in assay [1] is 26.7%; in assay [2], 65%; in assay [3] it was 45.1%; in assay [4], 29.3%; in assay [5] it was 2.25% (active); in assay [6], 31.7%. For the same molecule, the growth in assay [7] is 18.6%; in assay [8] it was 67.2%.
As for `O=C(Nc1ccc(-n2cc(-c3ccncc3)c(-c3ccc(Cl)c(O)c3)n2)cc1)Nc1cc(C(F)(F)F)cc(C(F)(F)F)c1`, the growth in assay [1] was 15.4%; in assay [2] it was 42%; in assay [3] it was 41.9%; in assay [4], 14%; in assay [5], 5.79% (active); in assay [6] it was 17.6%. Besides, the figures for the growth in assay [7] and in assay [8] were -60.1% (active) and -55.2% (active), respectively.
`O=C1C(Br)=CC2C1C1C3CCC3C2(Br)C12OCCO2` (stereo not given): the growth in assay [1] was 65.8%; in assay [2], 59.6%; in assay [3], 54.5%; in assay [4], 47.2%; in assay [5], 22.6%; in assay [6], 33.2%. Moreover, the growth is 42.8% in assay [7] and 38.9% in assay [8].

Values taken from PubChem BioAssay (NCI).
